The target of this test is pT7_6His-AlfaTag-ZIF268 (human, UniProt P18146 335-423). The test is described as follows: PADIT-seq. The note with it: dsDNA, one strand shown.
With “CTCGAGGATATCAAGATCTGGCCTCGGCGCGTGGTGGGGAACCTCTAGCTAGCCGACTCACTATAGGGATAATCGCCCTGAGCAAAGACC”, the binding signal stood at 0.205 ± 0.103 log2FC.
Turning to “CTCGAGGATATCAAGATCTGGCCTCGGCCGCCCAAGGGGAACCTCTAGCTAGCCGACTCACTATAGGGATAATCGCCCTGAGCAAAGACC”, the binding signal was determined as 0.0235 ± 0.109 log2FC.
“CTCGAGGATATCAAGATCTGGCCTCGGCGCGCGGGCGGGAACCTCTAGCTAGCCGACTCACTATAGGGATAATCGCCCTGAGCAAAGACC” returned a binding signal of 1.18 ± 0.1 log2FC.
Sequence “CTCGAGGATATCAAGATCTGGCCTCGGCCGCCCATGGGGAACCTCTAGCTAGCCGACTCACTATAGGGATAATCGCCCTGAGCAAAGACC” gave a binding signal of 0.0348 ± 0.099 log2FC.
Then “CTCGAGGATATCAAGATCTGGCCTCGGCCTCCCACGCGGAACCTCTAGCTAGCCGACTCACTATAGGGATAATCGCCCTGAGCAAAGACC”, with 1.28 ± 0.0958 log2FC; and “CTCGAGGATATCAAGATCTGGCCTCGGCTACCCACGCGGAACCTCTAGCTAGCCGACTCACTATAGGGATAATCGCCCTGAGCAAAGACC”, with 0.362 ± 0.0981 log2FC; and “CTCGAGGATATCAAGATCTGGCCTCGGCGCGTGTGCGGGAACCTCTAGCTAGCCGACTCACTATAGGGATAATCGCCCTGAGCAAAGACC”, with 0.312 ± 0.112 log2FC.
Then “CTCGAGGATATCAAGATCTGGCCTCGGCGACTGGGCGGGAACCTCTAGCTAGCCGACTCACTATAGGGATAATCGCCCTGAGCAAAGACC”, with 0.0505 ± 0.0931 log2FC.
Then “CTCGAGGATATCAAGATCTGGCCTCGGCCGCCCATACGGAACCTCTAGCTAGCCGACTCACTATAGGGATAATCGCCCTGAGCAAAGACC”, with 0.364 ± 0.092 log2FC; and “CTCGAGGATATCAAGATCTGGCCTCGGCCGCCAACGCGGAACCTCTAGCTAGCCGACTCACTATAGGGATAATCGCCCTGAGCAAAGACC”, with 0.204 ± 0.0826 log2FC.

The record behind these values is paper doi:10.1101/2024.03.05.583629.
